Screening results as filed in PubChem BioAssay.
Dicer processing: blocks human Dicer maturation of pre-miR-21; cat-ELCCA pre-miR-21 Dicer processing, chemiluminescence; hits give high values; 47,000 tested, 6% active; Q9UPY3; z-score at 25 µM; in the data active = z-score above about 3, passing the limit was not always enough;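 also: plate controls were vehicle for no effect and no enzyme for full effect; higher signal means more uncleaved substrate so more Dicer inhibition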
* = called active by the depositor. The full list was thinned out, with hits kept by preference.

SMILES	Dicer processing
COc1c(/C=C(\NC(C)=O)C(=O)O)cccc1OC1CCCC1	-1.3
Nc1c(-c2nc(-c3ccccc3)cs2)c2ccccn2c1C(=O)c1cccs1	0.81
O=C(Nc1ccc2ccccc2n1)c1cccs1	-0.6
CCOC(=O)c1cc(C)nc2ccc(Br)cc12	-0.87
Nc1ccc2nnc(-c3ccccc3)n2n1	1.4
COc1cc(/C=N/NC(=O)c2cc(-c3ccccc3)sc2N)cc(OC)c1OC	-2.5
CCOC(=O)c1sc2nc(C)n(Cc3csc(-c4ccc(Cl)cc4)n3)c(=O)c2c1C	-1
CC(Oc1ccc(Cl)cc1Cl)C(=O)NNC(=S)Nc1ccccc1 (centres undefined)	0.74
O=S(=O)(CCSc1ccc(Cl)cc1)CCSc1ccc(Cl)cc1	0.01
Cc1cc(C)nc(Nc2nc(-c3ccc(O)c(O)c3)cs2)n1	8.6*
Cn1c(=O)c2c(ncn2CC(=O)NCc2ccc3c(c2)OCO3)n(C)c1=O	6.6*
CCOC(=O)N1CCN(C(=O)N2c3ccccc3Sc3ccccc32)CC1	4.7*
COC(=O)C(CCSC)NC(=O)c1cc2c(n(-c3ccccc3)c1=O)CCCC2=O (centres undefined)	2.1
CSc1ccc(C2c3c(oc4ccc(C)cc4c3=O)C(=O)N2c2ccccn2)cc1 (centres undefined)	-0.25
COc1cc(NC(=S)N(C)C)cc(OC)c1	0.37
Cc1nn(C)cc1CNC(=O)c1cc2n(n1)C(C(F)(F)F)CC(c1ccc3c(c1)OCO3)N2 (centres undefined)	-0.66
Cc1n[nH]c(=O)c2noc(/C=C/c3ccc(Cl)c(Cl)c3)c12	-1
O=C(c1ccc(Cl)cc1)N1CCSC1=S	-1.4
CCOC(=O)Nc1nc2ccccc2[nH]1	-1
Cc1ccc(Cn2nnc(-c3cc(C(F)(F)F)cc(C(F)(F)F)c3)n2)cc1	-0.57
COCCOC(=O)C1=C(C)NC2=C(C(=O)CC(c3cccs3)C2)C1c1ccsc1 (centres undefined)	1.4
CCCOc1ccccc1C1C(C(=O)OCC)=C(C)NC2=C1C(=O)CC(C)(C)C2 (centres undefined)	-0.79
CN(C)c1ccnc2sc3c(N(CCO)CCO)ncnc3c12	3.3*
CCCCSc1nnc2[nH]c(=O)cc(N)n12	2.5
O=C(CN1CCCCC1)N1N=C2c3ccccc3CCC2C1c1ccc(F)cc1 (centres undefined)	-1.2
SMILES	Dicer processing
CCOC(=O)c1c(NC(=O)Nc2ccc(Cl)cc2)sc(C)c1-c1ccccc1	-1.1
CCSCCOC(=O)C1=C(C)NC2=C(C(=O)CC(c3ccccc3Cl)C2)C1c1cccs1 (centres undefined)	0.03
Cc1ccc(-c2csc3nnc(SCC(=O)Nc4nsc(-c5ccccc5)n4)n23)cc1	4.6*
COc1ccc2c(c1)-c1c(sn(-c3ccccc3OC)c1=S)C(C)(C)N2	6.6*
COc1ccc(C(=O)CSc2nc(N)cc(=O)[nH]2)cc1C	48
COc1c(Cl)cc(Cl)c(OC)c1C(=O)NC(=O)Nc1c(C)cccc1Cl	-1.4
CCc1c(C#N)c(SCC(=O)N2CCc3cc(OC)c(OC)cc3C2)nc2c1C(=O)CC(C)(C)C2	-1.1
C/C(=N\Nc1c(Cl)cc(Cl)cc1Cl)c1ccc(C#CC(C)(C)O)s1	3.2*
CCN1C(=O)C(O)(CC(=O)c2ccncc2)c2ccccc21 (centres undefined)	1.9
C#CC(CC)(CC)N=Cc1cc(Br)ccc1OCC	-0.12
COc1ccccc1C1C(C#N)=C2N=C(N)c3ccccc3N2C2=C1C(=O)CCC2 (centres undefined)	-1
COc1ccc(OC(=O)c2c(C)nn(-c3ccccc3)c2C)cc1	0.4
CC(C)(Oc1ccc(Cl)cc1)C(=O)Nc1sc2c(c1C(N)=O)CCC2	-3.4
O=C(CC1(O)C(=O)Nc2ccccc21)c1ccc(Br)cc1 (centres undefined)	0.37
COc1ccc(-c2nc(-n3c(C)c4c(C)nnc(C)c4c3C)sc2C)cc1	1.6
CCN(CC)C(=O)Nc1ccc(OC)cc1	0.09
O=S(=O)(c1ccccc1)n1nc(-c2ccccc2)nc1NCc1ccccc1	1.5
C#CCOC(=O)Nc1cc(C(F)(F)F)cnc1OC	-2.5
Cc1cc(S(=O)(=O)Cc2c(F)cccc2Cl)c(Cl)cc1Cl	0.58
CCCc1ccc(NCN2C(=O)c3ccccc3C2=O)cc1	2.2
Nc1c(C(=O)Nc2ccccc2)oc2ccccc12	5.4*
CC(C)(C)C(=O)OC12C=CC(O1)C1C(=O)N(c3cc(C(F)(F)F)cc(C(F)(F)F)c3)C(=O)C12 (centres undefined)	1.4
COc1cccc(C2Oc3ccccc3C3CC(c4cccs4)=NN32)c1OC (centres undefined)	20*
C=CCOc1ccc2oc(-c3ccc(OC)cc3)cc(=O)c2c1	1
CCOC(=O)c1c(SC)nc2ccc(Cl)cc2c1N1CCCCCC1	-1.4
SMILES	Dicer processing
Cc1[nH]c2ccccc2c1SCc1nnc(SCC(=O)Nc2ccc(Cl)cc2)n1C	-1.7
CCOC(=O)c1c(C)n(-c2ccc(N(C)C)cc2)c2ccc(OCC(N)=O)cc12	4.6*
Cc1ccc(C(=O)CC2(O)C(=O)N(CCc3ccccc3)c3ccc(Br)cc32)s1 (centres undefined)	4.9*
CC[n+]1c(/C=C/c2ccc(N(C)C)cc2)ccn1-c1ccccc1	3.3*
COc1ccccc1CC(=O)Nc1ccc2ccccc2n1	-0.4
FC(F)(F)c1cccc(NC(=S)NN=C2CCCCCC2)c1	2.3
CC1=CCC2C(=O)N(c3cc(C)on3)C(=O)C2C1 (centres undefined)	-0.01
O=c1c2c(nc(NCCO)n1-c1ccccc1)-c1ccccc1CC21CCCC1	4.1*
c1ccc2c(c1)nc1n2CN(CCN2CCOCC2)CN1	3.2*
COC(=O)C1=C(C)NC2=C(C(=O)c3ccccc32)C1c1cccs1 (centres undefined)	-6.3
COc1ccc(OC)c(C2C(C(=O)OC3CCCC3)=C(C)NC3=C2C(=O)CC(c2cccs2)C3)c1 (centres undefined)	1.6
CCOC(=O)c1cc(C)n(-c2cccc(Cl)c2Cl)c1-c1ccccc1	-0.36
CCOC(=O)c1snc2c(=O)[nH]cnc12	2.2
CCOc1ccc(Nc2cc(C)nc3ccc(OC)cc23)cc1	2.9
CSc1nc(N)nc2sc3c(O)cc(=O)[nH]c3c12	-1.7
COc1ccc(C(OC[C@H]2O[C@@H](n3ccc(N)nc3=O)CC2O)(c2ccccc2)c2ccc(OC)cc2)cc1 (some centres undefined)	-0.25
CCN1C(=O)C2(/C(=C(/O)c3ccc(Cl)cc3)C(=O)C(=O)N2CCN2CCOCC2)c2ccccc21 (centres undefined)	1.2
O=C(NCc1ccc(S(=O)(=O)Nc2ccccc2Cl)s1)c1ccccc1	-0.52
O=C(O)c1ccc2c(=O)n3c4ccccc4nc3c3ccc(C(=O)O)c1c23	3.1*
Cn1nc(C(F)(F)C(F)F)cc1-c1ccccc1O	5.3*
O=C(Nc1ccc(F)cc1)Nc1nc2ccccc2s1	0.83
Cc1cc(C)c(C#N)c(SC(C(=O)Nc2ccc(C(C)C)cc2)c2ccccc2)n1 (centres undefined)	-1.3
COc1ccc(CCNC(=S)NC(=O)c2ccccc2)cc1OC	0.83
COC(=O)c1cnc(Sc2ccccc2NS(C)(=O)=O)c([N+](=O)[O-])c1	-1.1
Cc1[nH]nc2c1C1(C(=O)Nc3ccccc31)C(C#N)=C(N)O2 (centres undefined)	-2.5
SMILES	Dicer processing
Cn1c(=O)c2c(c3ccccc31)OC(=O)CC2c1cccc(Br)c1 (centres undefined)	0.4
C=CCn1c(SCC(=O)OCC)nc2c(c1=O)C1(CCCC1)Cc1ccccc1-2	0.86
O=C(O)c1ccc(NS(=O)(=O)c2ccc3c4c(cccc24)C(=O)S3)cc1	0.67
CSc1nc(C)nc(Sc2cccc(C(F)(F)F)c2)c1C#N	-1.8
CSc1ccc(NC(=O)c2cc3c4c(sc3nc2N)CCCC4)cc1	-1.1
CCOC(=O)c1c(C)n(C)c2cc(-c3ccc(Cl)cc3)c(O)cc12	2.2
CCC(Sc1ccccn1)C(=O)Nc1ccc(Cl)cn1 (centres undefined)	2.2
